Measured values reported in PubChem BioAssay (NCI).
Compounds without any hit were thinned out: in the full panel of roughly 83,000, 20% have a hit.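 Percent growth is the endpoint: 0 to 100 indicates growth inhibition (40 means 60% inhibition), 0 means no net growth, and negative values indicate cell death.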 Active and inactive are the calls of the source. Rule for the calls: active = growth percent below 10; inactive = the rest.

Tests used:
Assay in all cases: NCI-60 one-dose screen, 48 h (100 = growth as untreated, 0 = no growth, -100 = all killed)
Conditions in all cases: 10 µM
[1] = test system: SR leukemia
[2] = test system: RPMI-8226 leukemia
[3] = test system: OVCAR-8 ovarian
[4] = test system: OVCAR-5 ovarian
[5] = test system: OVCAR-4 ovarian
[6] = test system: SK-OV-3 ovarian
[7] = test system: IGROV1 ovarian
[8] = test system: OVCAR-3 ovarian
[9] = test system: HS 578T breast
[10] = test system: NCI/ADR-RES ovarian
[11] = test system: T-47D breast
[12] = test system: BT-549 breast
[13] = test system: MDA-MB-435 melanoma
[14] = test system: SW-620 colon
[15] = test system: MCF7 breast
[16] = test system: HCT-116 colon
[17] = test system: HCC-2998 colon
[18] = test system: KM12 colon

Measured: growth

COc1ccc(S(=O)(=O)Nc2cc(/C=C\c3cc(OC)c(OC)c(OC)c3)ccc2OC)cc1
inactive: [1] 10.2% | [4] 30.7% | [5] 34.4% | [6] 11.8% | [7] 13.6% | [9] 10.6% | [10] 11% | [11] 71.7% | [12] 26.9% | [14] 21.3% | [17] 16%
active: [2] 7.64% | [3] 9.01% | [8] -19.8% | [13] -37.9% | [15] -9.99% | [16] 4.3% | [18] -5.35%

O=C1NN(c2ccccc2)C(c2cccnc2)=N/C1=C\c1cccnc1
inactive: [1] 73.6% | [2] 83.3% | [3] 106% | [4] 85.8% | [5] 94.3% | [6] 104% | [7] 103% | [8] 89.8% | [9] 87.1% | [10] 91.2% | [11] 96.7% | [12] 101% | [13] 92.4% | [14] 110% | [15] 92.1% | [16] 91.9% | [17] 99% | [18] 95%

CC(C)c1[nH]nc2c(NCc3ccc(-c4ccccn4)cc3)nc(SCCN(C)C)nc12
inactive: [3] 13.9% | [4] 21.4% | [7] 16.2% | [9] 21.4%
active: [1] -10.3% | [2] -14.4% | [5] -1.82% | [6] 8.24% | [8] 4.83% | [10] 7.1% | [11] -6.72% | [12] -43.1% | [13] 0.81% | [14] 9.8% | [15] 4.04% | [16] 9.24% | [17] -15.7% | [18] 8.47%

O=C(Nc1cccc(-c2nc3ccccc3[nH]2)c1)c1cccc(NC(=O)c2ccco2)c1
active: [13] -1.71%
inactive: [1] 23.5% | [2] 69.2% | [3] 87.2% | [4] 93.8% | [5] 80% | [6] 102% | [7] 86.2% | [8] 98.3% | [9] 79.4% | [10] 84.9% | [11] 65.9% | [12] 96.3% | [14] 96.6% | [15] 61.8% | [16] 58.4% | [17] 96.6% | [18] 88.1%

O=C(COCc1c(-c2ccccc2)no[n+]1[O-])Nc1nc(-c2ccc(Cl)cc2)cs1
inactive: [1] 98.2% | [2] 109% | [3] 101% | [4] 109% | [5] 111% | [6] 95.1% | [7] 112% | [8] 102% | [9] 99.6% | [10] 101% | [11] 103% | [12] 102% | [13] 111% | [14] 101% | [15] 96.3% | [16] 104% | [17] 104% | [18] 101%

NC(=O)c1ccc(Br)o1
inactive: [1] 97.4% | [2] 112% | [3] 108% | [4] 105% | [5] 107% | [6] 104% | [7] 107% | [8] 107% | [9] 109% | [10] 96.8% | [11] 92.9% | [12] 103% | [13] 112% | [14] 113% | [15] 95.5% | [16] 108% | [17] 91.1% | [18] 102%

CCCCOCCOCCOCc1cc2c(cc1Br)OCO2
inactive: [1] 100% | [2] 99.2% | [3] 97.8% | [4] 95.5% | [5] 105% | [6] 96.5% | [7] 89.6% | [8] 111% | [9] 108% | [10] 111% | [11] 88% | [12] 110% | [13] 108% | [14] 100% | [15] 90.2% | [16] 94.9% | [17] 108% | [18] 97.7%

COc1cc([C@@H]2c3cc4c(cc3[C@H](SC(=N)N)[C@H]3COC(=O)[C@H]23)OCO4)cc(OC)c1OC
inactive: [1] 14.1% | [3] 23.5% | [4] 28.2% | [5] 54.7% | [9] 34.2% | [11] 58.6% | [12] 21.7% | [14] 22.5% | [15] 14.4%
active: [2] 8.62% | [6] -4.1% | [7] -0.422% | [8] 1.61% | [10] -0.709% | [13] -31.1% | [16] 0.571% | [17] -1.43% | [18] -0.331%

CS(=O)(=O)Nc1ccc(OCc2nnc(-c3ccc(Cl)cc3)o2)c(F)c1
inactive: [1] 81.2% | [2] 87.9% | [3] 98.1% | [4] 99.5% | [5] 82.1% | [6] 88.8% | [7] 104% | [8] 107% | [9] 98.1% | [10] 96.9% | [11] 63.1% | [12] 89.4% | [13] 104% | [14] 108% | [15] 81.7% | [16] 86.9% | [17] 101% | [18] 98.6%

COc1ccc(NC(=O)c2sc3nc4c(cc3c2N)C(O)CCC4)cc1 (stereo unspecified)
inactive: [1] 67.6% | [2] 103% | [3] 101% | [4] 104% | [5] 95.6% | [6] 112% | [7] 106% | [8] 104% | [9] 112% | [10] 102% | [11] 93.9% | [12] 97.4% | [13] 84.6% | [14] 95.8% | [15] 89.6% | [16] 104% | [17] 113% | [18] 98%

O=C(Cn1ccc(=O)[nH]c1=O)c1ccc([N+](=O)[O-])o1
inactive: [1] 73.9% | [2] 65.5% | [3] 103% | [4] 114% | [5] 97.9% | [6] 112% | [7] 123% | [8] 96.9% | [9] 116% | [10] 107% | [11] 80.4% | [12] 99.4% | [13] 97.1% | [14] 102% | [15] 38.2% | [16] 88.7% | [17] 111% | [18] 83.9%

Cc1cc2cc3c(=O)[nH]c(=O)cc-3n(CC(O)C(O)C(O)CO)c2cc1C (stereo unspecified)
inactive: [1] 111% | [2] 106% | [3] 97.3% | [4] 106% | [5] 109% | [6] 99.1% | [7] 112% | [8] 103% | [9] 101% | [10] 105% | [11] 95.1% | [12] 104% | [13] 104% | [14] 89.8% | [15] 101% | [16] 101% | [17] 109% | [18] 108%

C[n+]1c(/C=C/c2c[nH]c3ccccc23)ccc2ccccc21
inactive: [1] 18.2% | [2] 40.7% | [3] 39.7% | [4] 75.6% | [5] 54.8% | [6] 64.6% | [7] 72.4% | [8] 68.1% | [9] 103% | [10] 100% | [11] 12.1% | [12] 94.7% | [13] 60.3% | [14] 48.8% | [15] 19.4% | [16] 31% | [17] 75.6% | [18] 38.9%

COc1cc(CSc2nc3ccc(Cl)cc3c(=O)n2Cc2ccccc2)cc(OC)c1OC
active: [8] -0.909% | [13] 1.84%
inactive: [1] 23.1% | [2] 68.7% | [3] 53% | [4] 46.7% | [5] 52% | [6] 24.4% | [7] 35.3% | [9] 30.5% | [10] 14% | [11] 33.9% | [12] 21.7% | [14] 28.7% | [15] 14.3% | [16] 20.8% | [17] 50.1% | [18] 23.7%

COc1cc(-c2cc(-c3cc(OC)c(OC)c(OC)c3)nc3nc(N)[nH]c(=O)c23)ccc1Oc1ccnc2cc(Cl)ccc12
active: [1] 5.24% | [8] -26.1% | [13] -57.6%
inactive: [2] 19.7% | [3] 42.1% | [4] 103% | [5] 39% | [6] 26.2% | [7] 52.8% | [9] 36.3% | [10] 21.8% | [11] 30.3% | [12] 34.9% | [14] 19.6% | [15] 17.4% | [16] 16.1% | [17] 56.9% | [18] 13.5%

Cc1noc(C)c1-c1ccc2nc(NC(=O)[C@H]3CCN(C#N)C3)cn2c1
inactive: [1] 42.3% | [2] 97.2% | [3] 91.6% | [4] 92.7% | [5] 63.9% | [6] 103% | [7] 82.2% | [8] 71.7% | [9] 84.4% | [10] 95.8% | [11] 54.8% | [12] 76.3% | [13] 81.7% | [14] 83.6% | [15] 71.1% | [16] 82.1% | [17] 90.4% | [18] 91.3%

CCOC(=O)c1c(C(F)(F)F)n([O-])c2ccc(OC)cc2[n+]1=O
inactive: [3] 23.8% | [4] 60.8% | [5] 30.5% | [6] 23.8% | [7] 24.2% | [8] 32.9% | [9] 41.1% | [10] 31.3% | [11] 12% | [13] 23.6% | [14] 30.2% | [15] 31.9% | [16] 29.4% | [17] 43.8% | [18] 43.7%
active: [1] -13.3% | [2] -34.8% | [12] -3.39%
